Exocytosis inh: lytic granule exocytosis inhibition. TALL-104 LAMP-1 surface exposure, flow cytometry; cells stimulated with thapsigargin and PMA. inhibition, % at 10 µM. actives 0.66% (n = 360,000). AID 651702;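 active means inhibition above about 55%, limit read from the data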
CaV13 FRET inh: Disruptors of the CACNA1D IQ motif to Ca2+-dependent inactivation inhibitor domain association, primary screening, Förster resonance energy transfer in intact living …; HEK cells, CFP/YFP FRET ICDI-IQ, plate reader, 10 min; percent FRET-ratio fall versus neutral wells; inhibition, % at 12.3 µM; actives 0.098% (n = 340,000);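 active means mean replicate inhibition of at least 30% and at least 1% of replicates passing that level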;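 further: 0% = median of the neutral control wells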
VLA-4 inh: inhibition in a human VLA-4 binding assay. P13612. VLA-4 expressing cells, ligand binding flow cytometry. inhibition, % (about 7 µM as worked out from the volumes in the protocol). actives 0.2% (n = 330,000); in the data active means inhibition above about 50%
ABCB6 inh MLPCN: inhibitors of human ABC transporter ABCB6; Q9NP58; K562-ABCB6 porphyrin accumulation, flow cytometry, 1 h; hits give low values; fluorescence ratio to DMSO, % at 10 µM; actives 0.19% (n = 360,000); AID 602162;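 active means fluorescence ratio to DMSO below 75%, the collection mean minus 3 SD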;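 further: signal is porphyrin accumulated inside mitochondria; 100% equals median channel fluorescence of DMSO control wells; lower ratio means ABCB6 inhibition with less porphyrin fluorescence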
Target sequence (Q9NP58 whole entry, looked up): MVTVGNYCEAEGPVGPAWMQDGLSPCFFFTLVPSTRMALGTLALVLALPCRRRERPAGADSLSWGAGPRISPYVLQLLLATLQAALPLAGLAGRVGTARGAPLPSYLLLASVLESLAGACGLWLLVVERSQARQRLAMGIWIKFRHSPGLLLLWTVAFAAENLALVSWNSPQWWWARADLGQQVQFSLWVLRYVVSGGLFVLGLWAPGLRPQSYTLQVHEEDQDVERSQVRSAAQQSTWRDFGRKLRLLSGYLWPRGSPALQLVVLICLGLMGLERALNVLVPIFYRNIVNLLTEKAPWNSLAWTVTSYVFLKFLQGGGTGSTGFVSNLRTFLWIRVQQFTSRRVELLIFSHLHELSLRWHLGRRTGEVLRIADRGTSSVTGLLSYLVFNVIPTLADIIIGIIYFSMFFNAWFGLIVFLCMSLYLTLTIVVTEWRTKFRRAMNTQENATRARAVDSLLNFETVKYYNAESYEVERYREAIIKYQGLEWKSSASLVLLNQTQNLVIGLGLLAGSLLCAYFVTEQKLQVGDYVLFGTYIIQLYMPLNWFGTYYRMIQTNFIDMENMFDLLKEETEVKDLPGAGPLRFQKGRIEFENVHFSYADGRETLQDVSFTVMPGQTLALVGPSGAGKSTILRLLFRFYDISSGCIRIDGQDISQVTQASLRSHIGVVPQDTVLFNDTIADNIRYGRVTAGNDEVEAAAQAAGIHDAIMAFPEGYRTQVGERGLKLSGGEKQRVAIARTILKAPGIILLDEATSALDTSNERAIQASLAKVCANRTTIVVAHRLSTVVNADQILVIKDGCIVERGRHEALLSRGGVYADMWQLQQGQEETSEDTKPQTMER
Starred values were filed as active, the others as inactive; . = no result given; + = active, no number. Hits are enriched below; roughly 1.1% of the tested compounds scored in any of these assays.

SMILES	Exocytosis inh	CaV13 FRET inh	VLA-4 inh	ABCB6 inh MLPCN
COc1cc(/C=C/C(=O)CC(=O)/C=C/c2ccc(O)c(OC)c2)ccc1O	83.8*	-15.8	-228.5	268.0
CC1CCN(c2ccc3nnc(CCC(=O)Nc4ccc(F)cc4)n3n2)CC1	-2.7	-3.8	8.3	100.0
COc1cc(C)c(S(=O)(=O)NCc2ccc3c(c2)OCO3)cc1C	0.9	-6.2	11.9	71.0*
COc1cccc(C(=O)N[C@H](C(=O)N2CCC[C@H]2C(=O)NCCc2ccccc2Cl)c2ccccc2)c1	.	-5.6	.	.
C/C=C(/C)C(=O)OC1CC(C)(C)C[C@H]2C3=CC[C@@H]4[C@@]5(C)CCC(O[C@@H]6O[C@@H](C(=O)O)[C@@H](O)C(O[C@@H]7OC[C@H](O)[C@@H](O)[C@@H]7O[C@@H]7OC(CO)C(O)[C@@H](O)[C@@H]7O)C6O[C@@H]6OC(CO)C(O)C(O)C6O)[C@@](C)(CO)[C@@H]5CC[C@]4(C)[C@]3(C)CC(O)[C@@]12CO (stereo not given in full)	-1.1	.	-81.9	104.0
CCCCCCC(=O)N(O)C1CC(=O)N(c2ccc(Br)cc2)C1=O (stereo not given)	102.9*	-5.5	8.1	99.0
CSc1ccc(Cn2c(C)c(C(=O)NCCC#N)sc2=O)cc1	-2.3	34.0*	.	97.0
COc1ccc(C2Nc3cccc4cccc(c34)N2)cc1	24.4	-4.3	2.4	111.0
CCOC(=O)CS(=O)(=O)c1nc(-c2ccccc2)cc(C(F)(F)F)n1	29.9	-3.6	36.5	92.0
CN1CCc2c(C#N)c(N3CCCCC3)nc(NCc3ccccc3)c2C1	-0.8	-8.6	17.6	94.0
C/C=C(\C)C(=O)OC1[C@H](OC(C)=O)C2(CO)C(CC1(C)C)C1=CCC3C4(C)CCC(O[C@@H]5O[C@H](C(=O)O)[C@@H](O[C@@H]6O[C@H](CO)[C@@H](O)[C@H](O)[C@H]6O)[C@H](O)[C@H]5O[C@H]5O[C@H](CO)[C@@H](O)[C@H](O)[C@H]5O)[C@](C)(CO)C4CCC3(C)[C@]1(C)C[C@H]2O (stereo not given in full)	71.0*	.	.	98.0
O=C(O)CCn1nc(-c2ccc(F)cc2)cc(Cc2ccccc2)c1=O	-6.0	.	-5.7	98.0
C=CCn1c(COc2ccc(F)cc2)nnc1SCC(=O)NC1CCS(=O)(=O)C1 (stereo not given)	1.2	-5.6	0.0	71.0*
N#C/C(=C(/O)CCl)c1nc2c(s1)CCc1ccccc1-2	36.7	-7.6	-84.2	180.0
O=C(NCc1cc(C(F)(F)F)ccc1Cl)c1cccc2c1C(=O)c1ccc(Cl)cc1S2(=O)=O	.	35.6*	-9.5	.
Cc1cc(N2CCN(S(C)(=O)=O)C[C@H]2C)ccc1N1CCN(Cc2ccccc2)[C@H](C)C1	.	-7.8	.	.
CCN(CC)c1ccc2cc(C(N)=O)c(=O)oc2c1	-2.7	32.9*	-3.2	94.0
COc1ccc(NC(=O)/C(Cl)=C(/Cl)S(=O)Cc2ccccc2)cn1 (stereo not given)	39.0	.	24.2	25.0*
COc1ccccc1S(=O)(=O)N(C)C[C@H]1OCc2cnnn2CCCC(=O)N([C@H](C)CO)C[C@@H]1C	5.6	-6.8	.	103.0
C/C(=N\NC(=S)NCCc1ccccc1)c1cccs1	-3.1	-4.7	13.0	96.0
Cc1ccccc1Cc1c(C)nc2c(C(=O)N3CCN(Cc4ccc5c(c4)OCO5)CC3)cnn2c1C	0.2	-7.3	-15.4	90.0
COc1ccc(CS(=O)(=O)/C(Cl)=C(/Cl)C(=O)Nc2ccc(OC)nc2)cc1	84.4*	.	15.7	78.0
OC(c1ccccc1)(c1ccccc1)C1CCN(CCCOc2ccc(-c3ccc(F)cc3F)cc2)CC1	.	-9.6	.	.
C=CCN1C(=O)/C(=c2\sc3nc(=O)c(Cc4ccc(OC)c(OC)c4)nn3c2=O)c2ccccc21	-1.7	-19.4	-4.7	11.0*
COCc1cc(N2CCN(C(=O)OC(C)(C)C)C[C@@H]2C)ccc1N1CCN(Cc2ccccc2)[C@@H](C)C1	.	-7.9	.	.
SMILES	Exocytosis inh	CaV13 FRET inh	VLA-4 inh	ABCB6 inh MLPCN
CCCCc1c(-c2ccccc2OC)ncn1Cc1ccccc1Cl	.	-5.2	.	.
Cc1cccc(NC(=O)c2cc3c(=O)n4ccccc4nc3n(CC(C)C)c2=N)c1	23.5	-5.8	67.7*	101.0
CCCCn1c(N)c(N(CCOC)C(=O)c2cc3c(s2)CCC3)c(=O)[nH]c1=O	-0.2	-5.7	-7.4	96.0
CCOc1ccc(C(C)=O)cc1N1C(=O)C2C3C=CC(O3)C2C1=O (stereo not given)	104.6*	.	-138.9	99.0
NC(N)=N/N=C/c1ccc(OCc2ccc(Cl)cc2)cc1	73.3*	.	32.1	84.0
C/C(CCc1ccccc1)=N\NC(=S)NCCc1ccccc1	90.8*	-4.8	7.9	94.0
COc1ccc(CNC(=O)[C@@H](Cc2ccccc2)NC(=O)[C@H]2O[C@@H](n3cnc4c(=O)[nH]c(N)nc43)[C@H](O)[C@@H]2O)cc1	.	-5.4	.	.
COc1ccccc1CCn1cnc(-c2ccccc2OC)c1CC(C)C	.	-8.2	.	.
COc1cc(OC)c(C(=O)C=Cc2ccc(OC)c(OC)c2)c(OC)c1	72.7*	-7.1	.	97.0
CCOc1ccc(-c2csc(NNC3=NCCCCC3)n2)cc1	55.9*	-6.2	19.9	100.0
O=[N+]([O-])c1cccc(-c2n[nH]c(=S)n2-c2ccc(Br)cc2)c1	-3.1	54.9*	6.7	101.0
CCCCNC(=O)c1cc2c(=O)n3cccc(C)c3nc2s1	14.1	-6.3	0.3	91.0
COc1ccc(CNC(=O)c2sc(=O)n(Cc3ccc(C)cc3)c2C)cc1OC	-2.9	54.8*	.	92.0
N#CC(C#N)=c1ccc2c(c1)N1C3=C(CCCC3)CC3CCCCC31N=2 (stereo not given)	64.0*	-3.0	-70.5	130.0
COCCn1c(=NC(=O)CSC(C)=O)sc2cc(OC)ccc21	-3.9	-3.2	5.4	97.0
CCN(CC)CCOC(=O)c1ccc(NC(=O)c2cn(-c3ccccc3)nc2-c2cccs2)cc1	90.2*	-1.5	.	95.0
CCCOc1c(Br)cc(C2C3=C(CCCC3=O)N(C)C3=C2C(=O)CCC3)cc1OC	-7.9	+	6.8	102.0
Cc1ccc(C(=O)c2ccc(C)cc2)cc1	-1.7	-2.8	0.8	98.0
O=C(O)c1cccc(Nc2nc(-c3cc4ccccc4oc3=O)cs2)c1	5.2	76.9*	13.6	100.0
COc1cc2c(cc1OC)C(c1ccc(N(C)C)cc1)CC(=O)N2 (stereo not given)	2.5	-7.2	23.2	97.0
CC(=O)O/N=C/c1c(N2CCOCC2)n(C)c2ccccc12	-2.2	-3.3	25.5	52.0*
Fc1ccc(-c2nc3ccccn3c2NCc2ccc3c(c2)OCO3)cc1	4.7	48.9*	-2.6	101.0
NC(=O)CSc1ccc(-c2ccc(F)cc2)nn1	0.1	-4.7	24.5	90.0
CCC(C(=O)OCC(=O)Nc1ccc(F)cc1)c1ccccc1 (stereo not given)	-2.2	-3.4	-8.3	92.0
N#Cc1c(NCCCO)nc(NCc2ccccc2)c2c1CCN(Cc1ccccc1)C2	0.7	32.1*	-1.1	96.0
SMILES	Exocytosis inh	CaV13 FRET inh	VLA-4 inh	ABCB6 inh MLPCN
C=CS(=O)(=O)c1ccc(Oc2ccc(S(=O)(=O)C=C)cc2)cc1	88.8*	-4.9	48.9	90.0
CCOC(=O)c1c(C)n(C)c2ccc(OCC(O)CN3CCC(C)CC3)cc12 (stereo not given)	4.7	40.1*	48.9	98.0
COc1ccc(N2C(=O)CC(Sc3n[nH]c(-c4cccc(C)c4)n3)C2=O)cc1 (stereo not given)	94.8*	-3.6	7.8	94.0
Cc1cc(C)nc(SCC(=O)Nc2ccc(S(=O)(=O)Nc3onc(C)c3C)cc2)n1	3.5	80.0*	16.8	100.0
Cc1cc2c(c(=O)o1)[C@@]1(C(=O)N(C)c3ccccc31)C1=C(CC(C)(C)OC1=O)O2	.	-7.4	.	.
Brc1cccc(CN2CCN(c3ncc(Cc4ccccc4)cn3)CC2)n1	.	-5.7	.	.
C[C@@H]1CNC(=O)c2c(C(=O)N(C)Cc3ccccc3)ncn21	.	-3.9	.	.
COc1ccc(NCc2nnc(SCC(=O)Nc3ccccc3)n2C)cc1	0.2	-0.5	2.4	96.0

Screening results from PubChem BioAssay.
